Screening data deposited in PubChem by National Center for Advancing Translational Sciences (NCATS).
Hits are enriched below; roughly 6.1% of the tested compounds scored in any of these assays.
D1 ag = human D1 receptor agonism; P21728; HEK293 T-REx D1 cells, calcium flux, agonist mode; activation, % at 2 µM; actives 1% (n = 360,000); AID 504660; in the data active means activation above about 30%
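Tetracycline-induced HEK293 TREx D1 cells, force-coupled to calcium signalling, were dye-loaded with a no-wash calcium kit. Compound was pin-added after a 10 s baseline. Fluorescence was read kinetically at 1 cycle/s for 180 s, with calcium rises flagged as agonism.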
D3 ag = agonists of human D3 dopamine receptor | AID 652048 | P35462 | max activation, % | actives 0.58% (n = 410,000) | D3R DiscoveRx beta-arrestin cells, luminescence, 90 min; in the data active means max activation above about 30%
Target sequence (P35462 whole entry, looked up): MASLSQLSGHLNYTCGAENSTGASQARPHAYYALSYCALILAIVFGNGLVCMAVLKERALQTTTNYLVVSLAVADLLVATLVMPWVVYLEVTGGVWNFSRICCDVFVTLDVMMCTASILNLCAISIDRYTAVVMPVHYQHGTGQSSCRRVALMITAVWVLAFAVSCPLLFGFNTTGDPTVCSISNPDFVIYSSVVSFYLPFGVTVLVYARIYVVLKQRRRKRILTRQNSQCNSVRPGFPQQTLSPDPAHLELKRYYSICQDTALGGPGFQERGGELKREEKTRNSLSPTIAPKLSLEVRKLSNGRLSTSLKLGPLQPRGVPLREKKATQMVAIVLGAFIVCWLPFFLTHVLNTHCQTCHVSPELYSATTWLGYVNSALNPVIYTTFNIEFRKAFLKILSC
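Agonist-mode cell screen: cells plated at 1500/well and incubated overnight at 37 °C, then exposed to library compounds for 90 min at 37 °C. Detection reagent was added for 30–60 min at room temperature, and luminescence was read.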
DRD3 antagonist = antagonists of human D3 dopamine receptor; D3R cells, DiscoveRx beta-arrestin luminescence, antagonist mode; stronger effect = lower value; max response, negative = inhibition, %; actives 2.5% (n = 360,000); in the data active means max response below about -50%; inconclusive means no clear call, values can overlap the other calls
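Cells plated overnight at 1500 cells/well, then exposed to library compounds with dopamine controls for 90 minutes at 37 degrees C. DiscoveRx reagent added for 30–60 minutes at room temperature; luminescence read, quantitative HTS format.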
D1 potentiator = enhances dopamine response at the human D1 receptor. potentiation, % at 10 µM. P21728. AID 504651. actives 0.036% (n = 360,000). HEK293 TREx D1 cells, calcium flux, dopamine EC20 potentiation; in the data active means potentiation above about 30%
D1 antag = antagonists of human D1 dopamine receptor; P21728; HEK293 TREx D1 cells, calcium flux, dopamine EC80; stronger effect = lower value; activity change, negative = inhibition, % at 10 µM; actives 3.2% (n = 360,000); AID 504652; in the data active means activity change below about -30%
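Calcium flux readout: force-coupled, inducible Hek293 Trex D1 line, cells induced overnight at 30 C with tetracycline, dye-loaded 30–90 min at RT. Antagonism scored against EC80 dopamine challenge given 180 s after compound.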
Large screens that a line does not name were inactive.

Cc1ccc(COc2ccsc2-c2n[nH]c(=S)n2C)cc1	none
CCC(=O)N(CC)c1nc(-c2ccc(OC)cc2)cs1	D1 ag 112.7, D1 antag -47.1
N=c1c2c(-c3ccccc3)c(-c3ccccc3)n(Cc3ccccc3)c2ncn1CCO	D1 ag 218.1, D1 potentiator 45.6
CC(=O)Nc1ccc(/C=N/N2C(=O)NC(C)(c3ccc(OC(F)F)cc3)C2=O)cc1 (centres undefined)	D1 ag 96, D1 antag -50
COc1cccc(-n2c(SCC(=O)NCC3CCCO3)nc3c([nH]c4ccccc43)c2=O)c1 (centres undefined)	none
CCOc1cc(C2NC(=O)c3c(sc4c3CCN(C)C4)N2)ccc1OC(=O)c1ccccc1Cl (centres undefined)	D1 ag 35 (no result: DRD3 antagonist)
COc1ccc(Oc2ccc(/C=C/C(=O)c3cccc(OC)c3)cc2[N+](=O)[O-])cc1	DRD3 antagonist -56
O=C(NNC(=O)c1ccc(-c2ccccc2)cc1)c1ccccc1	none
Cc1cc(C)n(C(C)CC(=O)NCc2ccc(Cl)cc2)n1 (centres undefined)	none (no result: DRD3 antagonist)
COc1ccc(C)cc1-n1nnnc1SCC(=O)NC(=O)NCc1ccco1	D1 antag -37
CCN1CCN(c2c(S(=O)(=O)c3ccccc3)cnc3ccc(Cl)cc23)CC1	none (no result: DRD3 antagonist)
CC(=O)c1cccc(N2C(=NC(=O)C3CCCCC3)SC3CS(=O)(=O)CC32)c1 (centres undefined)	none
O=C1NC(Cc2ccc(O)cc2)c2nc3ccc(F)cc3c(=O)n2-c2ncccc21 (centres undefined)	none (no result: D1 ag, D1 potentiator, D1 antag)
Cc1cc(C)c2cc(C#N)c(N3CCCC3)nc2c1	none
CC1(C(=O)NS(=O)(=O)c2cccc(F)c2)CCN1C(=O)CC1CCCCC1 (centres undefined)	D3 ag 30 (no result: D1 ag, D1 potentiator, D1 antag)
Cc1c(C(=O)NCCc2ccc(Cl)cc2)sc2nc3n(c(=O)c12)CCC3	none
O=C(Nc1ccc(Br)cc1)N1CCCCCC1	D1 antag -50
CC(C)COc1ccc(C(=O)Nc2sc3c(c2C(=O)O)CC(C)(C)OC3)cc1	D1 antag -31
Cc1ccccc1OCCC(=O)Nc1ccc(N2CCOCC2)cc1N1CCOCC1	none
Cc1n[nH]c(C)c1CCCCOc1ccc([N+](=O)[O-])cc1	D1 antag -39.1
Cc1ccc(NC(=O)c2cc(S(=O)(=O)N3CCCC3)cn2C)cc1	none
Cc1ccc(C)c(S(=O)(=O)N2CCN(C(=O)CCc3c[nH]c4ccccc34)CC2)c1	D1 antag -34.7
CCCCN1C(=O)C(CC(=O)NCCN2CCOCC2)CC(C(=O)N(CC)CC)=C1C (centres undefined)	none (no result: D1 ag, D1 potentiator, D1 antag)
CN(c1ccc(Cl)cc1)S(=O)(=O)c1nnc(NC(=O)c2ccco2)s1	DRD3 antagonist -72
Cc1ccc(C(=O)NC2CCCCCC2)cc1S(=O)(=O)N1CCOCC1	none
CN(Cc1ccccc1)C(=O)C1CCCN(Cc2ccc(Cl)cc2)C1 (centres undefined)	DRD3 antagonist -68
N=C1C(c2nc3ccccc3[nH]2)=C(O)CN1C1CCCCC1	none
COc1ccccc1N1CCCSC1=Nc1ccccc1	none (no result: D1 ag, D1 potentiator, D1 antag)
CC(C)N1CCC(C)(C(=O)Nc2cc(-c3ccccc3)nn2C)C1 (centres undefined)	none (no result: D1 ag, D1 potentiator, D1 antag)
CCC(C)n1c(=O)c2sccc2n2c(CCCC(=O)Nc3ccc(F)cc3)nnc12 (centres undefined)	none (no result: DRD3 antagonist)
CC(OC(=O)CSc1ccc([N+](=O)[O-])cc1)C(=O)NCc1ccccc1 (centres undefined)	D1 antag -55
CCOc1ccccc1N(C)S(=O)(=O)c1ccc2c(c1)CC(C)N2C(=O)C1CC1 (centres undefined)	D1 antag -31.8
COc1ccc(Cn2cc(CN3CC(N4CCN(CCN(C)C)CC4)CS3(=O)=O)nn2)cc1 (centres undefined)	none (no result: D1 ag, D1 potentiator, D1 antag)
Cc1ccc(C2=NC(=O)/C(=C/c3cc(O)c(O)c(Br)c3)S2)cc1	none
Cc1ccccc1CN(C)C(=O)COC(=O)CSc1ccc([N+](=O)[O-])cc1	D1 antag -33
CCCCn1cc(S(=O)(=O)c2ccccc2)c(=O)c2cc(F)c(N3CCN(CCC)CC3)cc21	none (no result: DRD3 antagonist)
CCOc1ccc(NC(=O)CSC2=Nc3ccccc3C3=NC(CC(=O)NCc4ccc5c(c4)OCO5)C(=O)N23)cc1 (centres undefined)	D1 antag -30.1 (no result: DRD3 antagonist)
COc1cc(NC(=O)Cc2cccs2)cc(OC)c1	D1 antag -33
COc1ccc(C(=O)Nc2ccccc2C(=O)Nc2cc(C)ccn2)cc1	DRD3 antagonist -63.5
CO[C@H]1CN(C)C(=O)c2ccc(NC(=O)c3ccc4c(c3)OCO4)cc2OC[C@H](C)N(CC2CC2)C[C@@H]1C	none (no result: D1 ag, D1 potentiator, D1 antag)
Cc1cc(C)cc(NC(=O)CN2CCN(c3ccccc3)CC2)c1	D1 antag -32
O=C(Nc1ccccc1)c1ccc(-c2ccccc2)s1	D1 ag 50.5
